Data as given in PubChem BioAssay (EPA / NIEHS).
Records with an inconclusive call do not appear. Active and inactive are the calls of the source. The calls were made as follows: active = hit-call score of the fitted dose curve at least 0.9, where 1 is the maximum; inconclusive = response in the unintended direction; inactive = score below 0.9.

Columns and labels:
[1] = target: human Elastase, ELANE (gene 1991) (UniProt P08246); assay: NVS_ENZ_hElastase: NovaScreen (NVS) Enzymatic Assay for human Elastase (AID 2283153)
Method: NVS_ENZ_hElastase is a biochemical, single-readout assay that uses extracted gene-proteins from Human neutrophils in a cell-free assay. Measurements were taken 1.5 hours after chemical dosing in a 96-well plate.NVS_ENZ_hElastase is one of one assay component(s) measured or calculated from the NVS_ENZ_hElastase assay. It is designed to make measurements of enzyme activity, a form of enzyme reporter, as detected with absorbance signals by Spectrophotometry technology.Data from the assay component NVS_ENZ_hElastase was analyzed into 1 assay endpoint. This assay endpoint, NVS_ENZ_hElastase, was analyzed in the positive analysis fitting direction relative to DMSO as the negative control and baseline of activity. Using a type of enzyme reporter, loss-of-signal activity can be used to understand changes in the enzymatic activity as they relate to the gene ELANE. Furthermore, this assay endpoint can be referred to as a primary readout, because this assay has produced multiple assay endpoints where this one serves a enzymatic activity function. To generalize the intended target to other relatable targets, this assay endpoint is annotated to the protease intended target family, where the subfamily is serine protease. […]

[2] = target: human Ephrin type-B Receptor 2 (EphB2), EPHB2 (gene 2048) (UniProt P29323); assay: NVS_ENZ_hEphB2: NovaScreen (NVS) Enzymatic Assay for human Ephrin type-B Receptor 2 (EphB2) (AID 2283156)
Procedure, shortened: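 Compounds were first tested in duplicate at 25 uM, with hits rerun singly in concentration series up to 50 uM. Enzyme activity on fluorescent substrate was read at 1 h by mobility-shift separation, scored as signal loss relative to DMSO.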

[3] = target: human Ephrin type-A Receptor 2 (EphA2), EPHA2 (gene 1969) (UniProt P29317); assay: NVS_ENZ_hEphA2: NovaScreen (NVS) Enzymatic Assay for human Ephrin type-A Receptor 2 (EphA2) (AID 2283155)
Procedure, shortened: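 Enzyme activity of recombinant EphA2 read by fluorescence after mobility-shift separation, 1 h after dosing. Chemicals first tested at 25 uM (duplicate); those passing threshold run as concentration series, top 50 uM, single replicate, relative to DMSO.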

[4] = target: human Insulin Receptor (InsR), INSR (gene 3643) (UniProt P06213); assay: NVS_ENZ_hInsR: NovaScreen (NVS) Enzymatic Assay for human Insulin Receptor (InsR) (AID 2283168)
Procedure, shortened: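 Cell-free enzyme assay read 1 h post-dose by fluorescence after substrate/product mobility-shift separation. Duplicate 25 uM primary screen, then singleton concentration-response up to 50 uM for compounds passing threshold; loss of signal vs DMSO.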

[5] = target: human Janus Kinase 2 (Jak2), JAK2 (gene 3717) (UniProt O60674); assay: NVS_ENZ_hJak2: NovaScreen (NVS) Enzymatic Assay for human Janus Kinase 2 (Jak2) (AID 2283169)
Procedure, shortened: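 Single-point duplicate screen at 25 uM, with hits run in concentration series to a 50 uM top dose. Substrate-product separation by mobility shift with fluorescence detection, 1 h post-dosing; DMSO baseline.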

[6] = target: human FYN Proto-Oncogene, Src family Tyrosine Kinase (Fyn), FYN (gene 2534) (UniProt P06241); assay: NVS_ENZ_hFyn: NovaScreen (NVS) Enzymatic Assay for human FYN Proto-Oncogene, Src family Tyrosine Kinase (Fyn) (AID 2283161)
Procedure, shortened: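 Cell-free kinase activity read by fluorescence after mobility-shift separation of substrate and product, 1 h post-dose. Initial single concentration 25 uM in duplicate, then concentration-response follow-up; DMSO baseline.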

[7] = target: human LYN Proto-Oncogene, Src family Tyrosine Kinase (LynA), LYN (gene 4067) (UniProt P07948); assay: NVS_ENZ_hLynA: NovaScreen (NVS) Enzymatic Assay for human LYN Proto-Oncogene, Src family Tyrosine Kinase (LynA) (AID 2283173)
Procedure, shortened: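 Recombinant kinase with fluorescent substrate; product separated from substrate by electrophoretic mobility shift and read 1 h after dosing. Duplicate screen at 25 uM, then concentration-response up to 50 uM; activity scored as signal loss against DMSO.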

[8] = target: Histone deacetylase 3 (Homo sapiens) (UniProt O15379); assay: NVS_ENZ_hHDAC3: NovaScreen (NVS) Enzymatic Assay for human Histone Deacetylase 3 (HDAC3) (AID 2283163)
Method: NVS_ENZ_hHDAC3 is a biochemical, single-readout assay that uses extracted gene-proteins in a cell-free assay. Measurements were taken 1 hour after chemical dosing in a 384-well plate.NVS_ENZ_hHDAC3 is one of one assay component(s) measured or calculated from the NVS_ENZ_hHDAC3 assay. It is designed to make measurements of enzyme activity, a form of enzyme reporter, as detected with fluorescence intensity signals by Fluorescence and electrophoretic mobility shift technology.Data from the assay component NVS_ENZ_hHDAC3 was analyzed into 1 assay endpoint. This assay endpoint, NVS_ENZ_hHDAC3, was analyzed in the positive analysis fitting direction relative to DMSO as the negative control and baseline of activity. Using a type of enzyme reporter, loss-of-signal activity can be used to understand changes in the enzymatic activity as they relate to the gene HDAC3. Furthermore, this assay endpoint can be referred to as a primary readout, because this assay has produced multiple assay endpoints where this one serves a enzymatic activity function. To generalize the intended target to other relatable targets, this assay endpoint is annotated to the hydrolase intended target family, where the subfamily is histone deacetylase. […]

Sequence of human LYN Proto-Oncogene, Src family Tyrosine Kinase (LynA), LYN (gene 4067) (P07948 whole entry, looked up): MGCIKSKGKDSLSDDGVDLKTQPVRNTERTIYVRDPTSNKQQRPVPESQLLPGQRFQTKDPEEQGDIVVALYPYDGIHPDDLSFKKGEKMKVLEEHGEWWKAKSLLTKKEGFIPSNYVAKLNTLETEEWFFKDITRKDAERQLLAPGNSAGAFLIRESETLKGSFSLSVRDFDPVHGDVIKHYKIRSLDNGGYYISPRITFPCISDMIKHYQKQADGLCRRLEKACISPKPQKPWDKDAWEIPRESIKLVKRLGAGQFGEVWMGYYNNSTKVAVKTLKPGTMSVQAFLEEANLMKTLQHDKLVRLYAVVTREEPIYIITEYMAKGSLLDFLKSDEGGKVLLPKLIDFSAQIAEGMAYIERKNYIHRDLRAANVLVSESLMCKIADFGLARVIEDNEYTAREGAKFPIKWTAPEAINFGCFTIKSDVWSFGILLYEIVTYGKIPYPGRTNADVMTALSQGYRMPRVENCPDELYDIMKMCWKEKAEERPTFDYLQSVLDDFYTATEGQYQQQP
Sequence of human Insulin Receptor (InsR), INSR (gene 3643) (P06213 whole entry, looked up): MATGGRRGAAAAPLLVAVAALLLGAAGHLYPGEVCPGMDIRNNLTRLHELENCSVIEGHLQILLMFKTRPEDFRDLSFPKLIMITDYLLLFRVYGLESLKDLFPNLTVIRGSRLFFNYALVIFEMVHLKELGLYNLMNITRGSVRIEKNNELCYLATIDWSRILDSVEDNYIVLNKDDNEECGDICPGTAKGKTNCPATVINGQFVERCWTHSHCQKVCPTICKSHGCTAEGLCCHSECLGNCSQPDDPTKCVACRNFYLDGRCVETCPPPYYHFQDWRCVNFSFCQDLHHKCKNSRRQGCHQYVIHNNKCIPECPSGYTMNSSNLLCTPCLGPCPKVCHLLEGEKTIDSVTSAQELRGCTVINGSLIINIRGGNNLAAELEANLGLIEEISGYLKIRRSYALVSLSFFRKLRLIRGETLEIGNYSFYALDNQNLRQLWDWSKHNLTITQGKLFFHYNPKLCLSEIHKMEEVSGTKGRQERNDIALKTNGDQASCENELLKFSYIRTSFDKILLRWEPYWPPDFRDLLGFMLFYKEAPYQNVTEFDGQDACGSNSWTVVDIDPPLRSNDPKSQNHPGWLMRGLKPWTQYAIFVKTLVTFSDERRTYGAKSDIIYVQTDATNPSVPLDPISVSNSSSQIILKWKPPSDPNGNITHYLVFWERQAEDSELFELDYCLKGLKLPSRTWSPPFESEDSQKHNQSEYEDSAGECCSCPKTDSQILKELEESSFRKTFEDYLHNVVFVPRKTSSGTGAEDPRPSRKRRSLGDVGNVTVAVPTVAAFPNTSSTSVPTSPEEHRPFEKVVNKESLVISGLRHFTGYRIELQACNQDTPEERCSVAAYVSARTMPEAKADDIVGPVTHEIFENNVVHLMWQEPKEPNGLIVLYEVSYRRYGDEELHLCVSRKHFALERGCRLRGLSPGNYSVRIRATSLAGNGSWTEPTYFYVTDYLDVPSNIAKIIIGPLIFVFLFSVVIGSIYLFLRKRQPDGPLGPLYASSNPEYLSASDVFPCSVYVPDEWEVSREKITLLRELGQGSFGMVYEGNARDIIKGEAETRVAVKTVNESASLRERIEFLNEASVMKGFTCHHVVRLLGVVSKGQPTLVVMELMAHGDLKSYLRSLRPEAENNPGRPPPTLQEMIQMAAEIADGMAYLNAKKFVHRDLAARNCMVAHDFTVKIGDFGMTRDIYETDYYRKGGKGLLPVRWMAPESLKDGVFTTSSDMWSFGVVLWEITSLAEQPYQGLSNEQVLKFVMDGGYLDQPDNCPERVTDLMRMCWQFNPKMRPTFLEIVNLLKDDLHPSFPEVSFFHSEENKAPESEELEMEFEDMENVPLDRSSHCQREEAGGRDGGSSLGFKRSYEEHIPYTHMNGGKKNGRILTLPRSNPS
Sequence of human Ephrin type-A Receptor 2 (EphA2), EPHA2 (gene 1969) (P29317 whole entry, looked up): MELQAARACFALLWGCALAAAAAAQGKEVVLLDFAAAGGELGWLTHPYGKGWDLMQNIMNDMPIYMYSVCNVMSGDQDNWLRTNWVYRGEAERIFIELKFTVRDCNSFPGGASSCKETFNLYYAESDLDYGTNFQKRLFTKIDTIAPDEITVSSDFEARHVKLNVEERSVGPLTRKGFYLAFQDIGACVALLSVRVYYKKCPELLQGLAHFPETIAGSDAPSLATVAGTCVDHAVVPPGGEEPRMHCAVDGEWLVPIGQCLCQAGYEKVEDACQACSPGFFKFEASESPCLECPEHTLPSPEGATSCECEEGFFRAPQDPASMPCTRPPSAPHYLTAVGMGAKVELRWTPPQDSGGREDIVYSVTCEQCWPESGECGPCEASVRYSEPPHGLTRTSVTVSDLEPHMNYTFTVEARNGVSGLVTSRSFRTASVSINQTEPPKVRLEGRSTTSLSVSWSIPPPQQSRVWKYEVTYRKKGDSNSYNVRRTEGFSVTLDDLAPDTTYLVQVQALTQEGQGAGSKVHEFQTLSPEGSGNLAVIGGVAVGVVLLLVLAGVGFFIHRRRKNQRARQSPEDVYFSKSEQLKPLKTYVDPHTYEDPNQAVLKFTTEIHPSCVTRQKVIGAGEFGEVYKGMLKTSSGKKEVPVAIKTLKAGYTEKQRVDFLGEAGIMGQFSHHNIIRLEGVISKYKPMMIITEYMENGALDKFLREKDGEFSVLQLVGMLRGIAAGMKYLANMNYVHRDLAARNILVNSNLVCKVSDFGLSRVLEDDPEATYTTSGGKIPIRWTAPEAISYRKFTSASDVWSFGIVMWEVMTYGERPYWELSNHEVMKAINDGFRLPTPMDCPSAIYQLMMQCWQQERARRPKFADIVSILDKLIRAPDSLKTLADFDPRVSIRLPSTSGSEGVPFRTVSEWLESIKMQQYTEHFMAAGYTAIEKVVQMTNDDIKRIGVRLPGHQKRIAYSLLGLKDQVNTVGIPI
Sequence of human FYN Proto-Oncogene, Src family Tyrosine Kinase (Fyn), FYN (gene 2534) (P06241 whole entry, looked up): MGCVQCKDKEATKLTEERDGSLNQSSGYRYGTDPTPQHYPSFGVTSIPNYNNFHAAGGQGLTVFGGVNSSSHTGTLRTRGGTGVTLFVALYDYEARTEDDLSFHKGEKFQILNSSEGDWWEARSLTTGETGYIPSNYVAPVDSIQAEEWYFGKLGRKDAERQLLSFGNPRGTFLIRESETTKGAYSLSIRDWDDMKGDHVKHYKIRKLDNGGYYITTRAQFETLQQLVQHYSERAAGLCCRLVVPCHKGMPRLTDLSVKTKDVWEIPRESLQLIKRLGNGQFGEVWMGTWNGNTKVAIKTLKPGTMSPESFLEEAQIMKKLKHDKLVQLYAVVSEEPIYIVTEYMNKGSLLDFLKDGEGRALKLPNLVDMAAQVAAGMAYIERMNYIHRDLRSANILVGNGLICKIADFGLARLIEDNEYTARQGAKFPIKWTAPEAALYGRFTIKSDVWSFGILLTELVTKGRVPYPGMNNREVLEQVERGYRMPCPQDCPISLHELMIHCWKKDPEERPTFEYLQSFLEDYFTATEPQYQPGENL
Sequence of human Elastase, ELANE (gene 1991) (P08246 whole entry, looked up): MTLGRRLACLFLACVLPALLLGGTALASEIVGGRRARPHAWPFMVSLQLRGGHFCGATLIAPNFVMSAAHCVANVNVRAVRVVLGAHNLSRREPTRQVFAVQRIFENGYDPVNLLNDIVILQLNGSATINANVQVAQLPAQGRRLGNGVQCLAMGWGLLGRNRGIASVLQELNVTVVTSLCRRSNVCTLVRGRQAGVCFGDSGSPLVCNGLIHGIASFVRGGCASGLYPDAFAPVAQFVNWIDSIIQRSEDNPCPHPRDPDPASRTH
Sequence of human Janus Kinase 2 (Jak2), JAK2 (gene 3717) (O60674 whole entry, looked up): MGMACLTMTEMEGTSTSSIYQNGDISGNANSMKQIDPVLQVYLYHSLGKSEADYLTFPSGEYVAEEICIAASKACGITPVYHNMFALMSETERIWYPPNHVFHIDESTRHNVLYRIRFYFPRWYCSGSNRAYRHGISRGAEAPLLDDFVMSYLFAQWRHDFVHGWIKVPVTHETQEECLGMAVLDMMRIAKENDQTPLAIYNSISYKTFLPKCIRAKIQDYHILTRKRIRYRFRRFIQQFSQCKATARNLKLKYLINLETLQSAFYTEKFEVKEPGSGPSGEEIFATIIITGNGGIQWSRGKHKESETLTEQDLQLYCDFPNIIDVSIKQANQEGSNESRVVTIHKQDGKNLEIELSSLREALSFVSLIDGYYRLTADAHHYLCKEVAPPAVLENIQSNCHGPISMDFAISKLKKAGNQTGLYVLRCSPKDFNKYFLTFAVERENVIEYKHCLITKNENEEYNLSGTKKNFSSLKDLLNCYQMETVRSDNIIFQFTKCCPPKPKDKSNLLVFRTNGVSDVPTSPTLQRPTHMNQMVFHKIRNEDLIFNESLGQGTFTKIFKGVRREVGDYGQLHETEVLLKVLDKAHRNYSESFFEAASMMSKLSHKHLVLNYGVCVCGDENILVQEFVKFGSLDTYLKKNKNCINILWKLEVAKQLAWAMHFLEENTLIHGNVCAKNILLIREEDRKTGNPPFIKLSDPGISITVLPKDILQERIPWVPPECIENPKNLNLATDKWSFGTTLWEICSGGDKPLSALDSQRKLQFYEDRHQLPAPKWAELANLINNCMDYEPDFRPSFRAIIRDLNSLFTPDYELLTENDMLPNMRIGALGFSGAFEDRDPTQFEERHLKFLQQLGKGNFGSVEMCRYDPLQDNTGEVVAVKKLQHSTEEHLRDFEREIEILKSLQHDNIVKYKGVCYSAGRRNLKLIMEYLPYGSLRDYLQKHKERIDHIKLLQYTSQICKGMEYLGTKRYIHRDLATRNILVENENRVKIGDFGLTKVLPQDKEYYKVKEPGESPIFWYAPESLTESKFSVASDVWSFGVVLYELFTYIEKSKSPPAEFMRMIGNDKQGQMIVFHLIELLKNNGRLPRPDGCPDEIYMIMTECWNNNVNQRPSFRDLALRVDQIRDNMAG

In the case of O=C(O)C1(c2ccc3c(c2)OC[C@H](Cc2ccc(-c4ccccc4)cc2)[C@H]3O)CCCC1, the AC50 [1] is reported as 17.7 µM (active).
In the case of CCCCCCCCCCCCc1cccc(S(=O)(=O)O)c1, the AC50 [1] is reported as 26.7 µM (active) and the outcome [2] is reported as “inactive”.
For CCCCCCCCCCCCOS(=O)(=O)O, the AC50 [3] was 40.8 µM (active).
With N#Cc1cccnc1 the outcome [3] was “inactive”, the outcome [4] was “inactive” and the outcome [5] was “inactive”.
In the case of O=C(N[C@H]1CN2CCC1CC2)c1ccc2c(c1)OCCO2, the outcome [6] is reported as “inactive” and the outcome [7] is reported as “inactive”.
For CC(C)O.CC(C)O.OCCN(CCO)CCO.OCCN(CCO)CCO.[Ti], the AC50 [6] was 0.0034 µM (active).
For Oc1cc(Cl)c(Cl)cc1Cl, the outcome [8] was “inactive”.
Cc1cc(C)cc(C)c1 was tested, and the outcome [4] was “inactive”.
For CN(C)C(=S)S, the outcome [5] was “inactive”.
With OCCN(CCO)CCO the outcome [7] was “inactive”.
